Consider 17 molecules from PubChem BioAssay (NCATS).

Values without a mark were called inactive. Records with an inconclusive call do not appear. Activity calls are given as the source filed them. Unless noted, calls follow the shape of the dose curve; as a rule, active = well fitted curve in the direction sought with a large enough effect; inconclusive = small, poorly fitted or top-dose-only effect, or another doubt; inactive = no such curve, though single readings can be large; an effect the other way counts as inactive or inconclusive.

Assay [1] can be described thus: qHTS Assay for Identification of Small Molecule Antagonists for NFkB Signaling Pathway (AID 895; active = well fitted inhibition curve with a large enough effect in the signal ratio, with a control signal flat, not every such curve was filed as active; the % refers to the signal ratio; also: potency is read from the fitted curve at half-maximal effect). In short, it runs like this:
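NFkB-bla ME-180 cervical carcinoma cells with beta-lactamase reporter under NFkB response element; compounds added, then TNF alpha at 10 pM final (EC50), 5 h at 37 C. LiveBLAzer substrate 2 h, room temperature; emission 460/530 nm at 405 nm excitation.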
(In general: qHTS replaces the single test concentration by a dilution series.)

The target in assay [2] is Cytochrome P450 2C19 (Homo sapiens) (UniProt P33261). As to the kind of experiment: qHTS Assay for Inhibitors and Substrates of Cytochrome P450 2C19 (AID 899). Also: % is scaled to controls: 0 for no effect and ±100 for the full control effect; nearly all actives have a fitted effect of over 60% in size. In outline:
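In 50mM KPO4, the reaction held 5nM enzyme and KM-level (10uM) Luciferin-H EGE; it ran 60 min at 37C after NADPH regeneration and a 10 min compound preincubation. Luminescence values were scaled to 57uM ketoconazole as complete inhibition.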

Assay [3] in a line: Confirmation and Secondary Assay for Modulators of Hemoglobin Beta Chain Splicing at IVS2 654 locus (AID 910).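 Also: per-well total GFP intensity by laser scanning cytometry after 2-day treatment; % of control where 0% means no effect.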 In short, it runs like this:
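HeLa cells stably carrying EGFP interrupted by mutant beta-globin IVS2-654 intron (CMV-driven) were treated with compound for 2 days at 37C; corrected splicing was scored as total peak GFP intensity per well (488 nm excitation, 500-520 nm emission).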

Assay [4] in a line: qHTS Assay for Identification of Small Molecule Agonists for Thrombopoietin (TPO) Signaling Pathway (AID 917). Also: % is scaled to controls: 0 for no effect and ±100 for the full control effect. In short, it runs like this:
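Luminescence from a Glycoprotein IIb promoter–driven luciferase reporter served as read-out in murine Ba/F3 cells carrying the human TPO receptor. Cells, deprived of IL-3 overnight, received compounds with 26 pM TPO and were incubated 24 hrs at 37 C.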

A short description of assay [5]: Confirmation and Secondary Assay for Modulators of Hemoglobin Beta Chain Splicing at IVS2 705 locus (AID 930).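 Also: HeLa cells stably expressing the EGFP-705 splicing reporter; GFP fluorescence per well restored by corrected splicing of the IVS2-705 intron in EGFP; series mostly up to about 46 µM; % of control where 0% means no effect.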 In outline:
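Splice-correction reporter: EGFP cDNA split by beta-globin intron 2 bearing the 705 mutation, stably in HeLa. Compound incubation 2 days, 37C; fluorescent objects 5-250 µm summed per well.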

In assay [6] the target is Muscarinic acetylcholine receptor M1 (Rattus norvegicus) (UniProt P08482). Kind of assay: qHTS Assay for Antagonists of Acetylcholine Muscarinic M1 Receptor: Kinetic Measurement of Intracellular Calcium Response (AID 943).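 Also: Fluo-4 calcium signal as peak divided by basal fluorescence over 4 min; series mostly up to about 35 µM; nearly all actives have a fitted effect of over 75% in size.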 In short, it runs like this: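 Intracellular calcium flux, recorded with Fluo-4 in a kinetic plate reader, served as signal; the response to carbachol at EC80 (100 nM final) was taken as maximal over minimal fluorescence after a 10 min compound pre-incubation in rat M1-CHO cells.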

The target is the same in assay [7]. Kind of assay: qHTS Assay for Antagonists of Acetylcholine Muscarinic M1 Receptor: Measurement of IP-One Response (AID 944). Also: nearly all actives have a fitted effect of over 75% in size. In short, it runs like this: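 Steps: plate transfected CHO-M1 cells overnight; add test compound, 10 min; add carbachol (200 nM, EC80) in stimulation buffer with LiCl; incubate 30 min; add labelled IP1 tracer and anti-IP1 antibody in lysis buffer; read HTRF after 10 min.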

Assay [8] has as its target Pyruvate kinase (Leishmania mexicana) (UniProt Q27686). As to the kind of experiment: qHTS Validation Assay for Inhibitors of Leishmania Mexicana Pyruvate Kinase (AID 945). Also: potency is read from the fitted curve at half-maximal effect. In outline:
(§1)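 The enzyme is a highly purified E451W mutant of LmPYK used at 0.2 nM. It converts 0.5 mM PEP and 0.1 mM ADP over 1 h at room temperature; product ATP is quantified by luciferase luminescence relative to DMSO controls.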

Assay [9] addresses Pyruvate kinase PKM (Homo sapiens) (UniProt P14618). Kind of assay: qHTS Assay for Activators of Human Muscle Pyruvate Kinase (AID 954; active = well fitted curve in the direction sought with a large enough effect, not every such curve was filed as active;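 also: 0% = uninhibited enzyme and -100% = no enzyme or full thiadiazolimine inhibition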). In short, it runs like this:
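Human PKM2 activity is measured as ATP generation, detected by luciferase-coupled luminescence. The enzyme (0.1 nM) acts on 0.5 mM PEP and 0.1 mM ADP for 1 h at ambient temperature; data are normalized to uninhibited and full-inhibition wells.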

The nature of assay [10]: qHTS Assay for Identification of Small Molecule Agonists for Hypoxia Response Element Signaling Pathway (AID 914; active = well fitted activation curve with a large enough effect in the signal ratio, with a control signal flat, not every such curve was filed as active; the % refers to the signal ratio; also: % of control where 0% means no effect). The note with it: ME-180 (cervical carcinoma) HRE-bla reporter, beta-lactamase ratio, CoCl2, 17 h; activation: hits give high values. In outline: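 Cells were plated overnight, pin-dosed with compound in a titration series, co-stimulated with EC50 CoCl2 and incubated 17 hours at 37 degrees Celsius. CCF4 substrate was then loaded, and AC50 values came from the 460nm/530nm ratio.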

Assay [11] addresses Pyruvate kinase PKM (Homo sapiens) (UniProt P14618). Kind of assay: qHTS Assay for Inhibitors of Human Muscle Pyruvate Kinase (AID 958). In outline: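 Compound pinned into substrate mix (0.5 mM PEP, 0.1 mM ADP), then 0.1 nM PKM2 added; 1 h, RT. Stop/detection luciferase reagent added, luminescence read. Normalized to no-inhibition and no-enzyme or reference-inhibitor controls.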

For assay [12], the target named is Pyruvate kinase (Leishmania mexicana) (UniProt Q27686). As to the kind of experiment: qHTS Validation Assay for Activators of Leishmania Mexicana Pyruvate Kinase (AID 959). In outline:
as §1

Pyruvate kinase PKM (Homo sapiens), sequence (P14618 whole entry, looked up): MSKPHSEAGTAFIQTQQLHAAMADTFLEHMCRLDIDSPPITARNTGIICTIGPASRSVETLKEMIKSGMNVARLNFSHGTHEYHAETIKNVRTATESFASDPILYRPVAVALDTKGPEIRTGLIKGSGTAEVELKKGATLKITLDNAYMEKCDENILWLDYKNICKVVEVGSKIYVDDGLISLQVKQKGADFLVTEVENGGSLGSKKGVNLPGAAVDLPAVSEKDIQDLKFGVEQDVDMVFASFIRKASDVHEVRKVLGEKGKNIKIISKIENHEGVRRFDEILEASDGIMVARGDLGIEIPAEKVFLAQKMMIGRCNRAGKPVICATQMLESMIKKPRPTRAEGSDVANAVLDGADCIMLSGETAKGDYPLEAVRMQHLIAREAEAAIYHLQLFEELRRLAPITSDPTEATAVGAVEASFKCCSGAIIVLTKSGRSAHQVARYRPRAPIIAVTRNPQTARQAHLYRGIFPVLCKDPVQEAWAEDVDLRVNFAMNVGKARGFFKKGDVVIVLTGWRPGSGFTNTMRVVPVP
Pyruvate kinase (Leishmania mexicana), sequence (Q27686 2-499 E452W): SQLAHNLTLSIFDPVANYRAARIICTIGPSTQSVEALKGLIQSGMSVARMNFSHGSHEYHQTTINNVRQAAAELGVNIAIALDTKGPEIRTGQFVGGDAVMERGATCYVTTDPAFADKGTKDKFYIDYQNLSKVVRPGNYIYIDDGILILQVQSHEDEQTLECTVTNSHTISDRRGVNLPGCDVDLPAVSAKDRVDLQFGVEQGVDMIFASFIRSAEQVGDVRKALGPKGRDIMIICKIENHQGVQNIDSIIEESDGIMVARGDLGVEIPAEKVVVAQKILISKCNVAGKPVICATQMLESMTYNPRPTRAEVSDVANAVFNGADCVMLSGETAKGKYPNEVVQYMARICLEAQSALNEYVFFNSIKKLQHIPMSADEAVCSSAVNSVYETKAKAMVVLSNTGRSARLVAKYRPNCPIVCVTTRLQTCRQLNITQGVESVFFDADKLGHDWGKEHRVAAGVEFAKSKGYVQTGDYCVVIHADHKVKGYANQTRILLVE
Muscarinic acetylcholine receptor M1 (Rattus norvegicus), sequence (P08482 whole entry, looked up): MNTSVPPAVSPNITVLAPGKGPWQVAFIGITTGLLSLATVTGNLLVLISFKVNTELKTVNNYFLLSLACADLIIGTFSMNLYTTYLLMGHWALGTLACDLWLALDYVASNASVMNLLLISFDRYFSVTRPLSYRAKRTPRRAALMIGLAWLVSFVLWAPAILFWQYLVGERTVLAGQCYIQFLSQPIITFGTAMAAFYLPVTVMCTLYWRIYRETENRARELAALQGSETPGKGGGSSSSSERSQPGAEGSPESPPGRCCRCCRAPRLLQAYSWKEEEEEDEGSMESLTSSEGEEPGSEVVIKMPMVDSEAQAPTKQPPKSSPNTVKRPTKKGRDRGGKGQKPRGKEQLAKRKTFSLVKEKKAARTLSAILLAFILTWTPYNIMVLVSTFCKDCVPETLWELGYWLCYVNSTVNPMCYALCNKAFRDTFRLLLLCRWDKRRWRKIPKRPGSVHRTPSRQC
Cytochrome P450 2C19 (Homo sapiens), sequence (P33261 whole entry, looked up): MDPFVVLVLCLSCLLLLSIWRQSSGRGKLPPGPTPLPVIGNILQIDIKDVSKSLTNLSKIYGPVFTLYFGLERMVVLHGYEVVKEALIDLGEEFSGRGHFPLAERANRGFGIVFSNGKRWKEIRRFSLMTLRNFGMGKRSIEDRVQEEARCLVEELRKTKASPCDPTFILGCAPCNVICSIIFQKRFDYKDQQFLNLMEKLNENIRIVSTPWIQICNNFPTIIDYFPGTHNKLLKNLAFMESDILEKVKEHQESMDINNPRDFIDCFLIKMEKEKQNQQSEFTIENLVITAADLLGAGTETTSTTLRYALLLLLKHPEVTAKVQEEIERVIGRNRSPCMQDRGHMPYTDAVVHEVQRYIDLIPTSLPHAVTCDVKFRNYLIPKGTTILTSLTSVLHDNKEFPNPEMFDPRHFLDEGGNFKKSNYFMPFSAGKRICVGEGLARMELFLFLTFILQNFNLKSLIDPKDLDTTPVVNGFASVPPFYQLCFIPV

`O=C(O)c1cccnc1C(=O)O`: the Potency entry in assay [1], in assay [2], in [3], in [4], in assay [6] and in assay [7] was “inactive” throughout. In addition, the Potency result in assay [8] was “inactive”. Further, the outcome in [5] and in assay [9] was inactive.

Turning to `CN[C@H](CC(=O)O)C(=O)O`, the Potency result in assay [1], in assay [2], in assay [4], in assay [7] and in assay [8] was “inactive” in each case. For the same molecule, the call in assay [9] was inactive.

Regarding `N#CC(C#N)=C(N)/C(C#N)=C/c1ccc(O)cc1`, the Potency result in assay [1], in [4], in [6], in [7] and in [8] was “inactive” each time. Besides, the outcome in [9] was inactive.

Turning to `NC1(C(=O)O)CC1`, the Potency result in [1], in assay [3], in [4], in [7] and in assay [8] was “inactive” in each case. For the same molecule, in assay [10], the activation was -20.7%. The molecule was called inactive in assay [5] and in assay [9].

With `O=C(O)C1=CCNCC1`, the Potency result in assay [1], in [3], in [4], in assay [6], in assay [7] and in assay [8] was “inactive” in each case. Further, the molecule was called inactive in assay [5] and in assay [9].

For the molecule `Cn1c(=O)[nH]c2ncn(C)c2c1=O`, the Potency entry in [1], in assay [3], in assay [4], in [6], in [7] and in assay [8] was “inactive” throughout. Besides, the result in [5] and in assay [9] was inactive.

Regarding `N=C(N)c1ccccc1`, the Potency result in [1], in assay [4], in assay [6], in assay [7] and in [8] was “inactive” each time. For the same molecule, the molecule was classed as inactive in assay [9].

Take `O=C1Nc2ccc(I)cc2/C1=C/c1cc(Br)c(O)c(Br)c1`: in assay [1], the Potency was 8.91 µM (active). For the same molecule, the Potency entry in assay [4], in assay [6] and in assay [8] was “inactive” throughout. Also, in assay [9], the molecule was called inactive.

For `CCC(=O)N1CCN(C(=O)c2ccccc2)CC1`, the Potency result in [1], in assay [4], in assay [6] and in assay [8] was “inactive” in each case. Besides, the molecule was classed as inactive in assay [9].

For `COc1ccccc1N1CCN(CCCNc2c(C)c(=O)n(C)c(=O)n2C)CC1`, the Potency result in assay [1], in assay [4] and in assay [8] was “inactive” throughout. The molecule was called inactive in assay [9].

Regarding `Cc1nc(N=Nc2cc(S(=O)(=O)O)c3cc([N+](=O)[O-])cc(S(=O)(=O)O)c3c2)c(COP(=O)(O)O)c(C=O)c1O`, the Potency entry in assay [1], in assay [7] and in [8] was “inactive” each time. Also, the molecule was classed as inactive in assay [9].

On to `COc1ccc(CCN(C)CCc2ccc(OC)c(OC)c2)cc1OC`, for which the Potency result in assay [1], in [4] and in assay [8] was “inactive” in each case. In assay [9], the molecule was classed as inactive.

`CCN(CC)CCOC(=O)c1cc(Cl)c(N)cc1OC`: the Potency result in assay [1], in [4], in assay [7] and in assay [8] was “inactive” throughout. Besides, the molecule was called inactive in [9].

Take `CC[N+](CC)(CC)CC(=O)Nc1c(C)cccc1C`: the Potency entry in [1], in assay [4] and in assay [8] was “inactive” each time. Besides, in [9], the result was inactive.

On to `O=C(O)C1CCNCC1`, for which the Potency result in [1], in assay [4], in [7] and in assay [8] was “inactive” each time. In addition, the molecule was classed as inactive in assay [9].

Take `Nc1ccc(-c2ccc3ccccc3n2)cc1`: the Potency result in assay [1], in [7] and in [12] was “inactive” in each case. Further, the Potency in assay [8] and in assay [11] was 12.6 µM (active) throughout. The outcome in assay [9] was inactive.

In the case of `O=c1[nH]ccc2c(O)cccc12`, the Potency result in assay [1], in assay [4], in assay [6], in assay [7] and in assay [8] was “inactive” throughout. Also, the outcome in [9] was inactive.
